Compound activity (PubChem)
Compounds with a hit are over-represented: about 1.2% of the library has one in this group of screens.
RXFP1 ag: qHTS Assay for Agonists of the Relaxin Receptor RXFP1; HEK293T-RXFP1 cAMP TR-FRET, 30 min; response scale: percent of porcine relaxin response, buffer zero; Relaxin receptor 1 (Homo sapiens), Q9HBX9; 0.3% of 370,000 active; AID 2676, 2010; Potency, µM (series often up to 57.5 µM), without a hit: top-dose activation, actives largely listed as activators; active means well fitted activation curve with a large enough effect; inconclusive means small, poorly fitted or top-dose-only effect; further: potency means the concentration at half of the fitted maximal effect; on the % scale 0 is the no-effect control and ±100 the full control effect; nearly all actives have a fitted effect of over 60% in size
Target sequence (Q9HBX9 whole entry, looked up): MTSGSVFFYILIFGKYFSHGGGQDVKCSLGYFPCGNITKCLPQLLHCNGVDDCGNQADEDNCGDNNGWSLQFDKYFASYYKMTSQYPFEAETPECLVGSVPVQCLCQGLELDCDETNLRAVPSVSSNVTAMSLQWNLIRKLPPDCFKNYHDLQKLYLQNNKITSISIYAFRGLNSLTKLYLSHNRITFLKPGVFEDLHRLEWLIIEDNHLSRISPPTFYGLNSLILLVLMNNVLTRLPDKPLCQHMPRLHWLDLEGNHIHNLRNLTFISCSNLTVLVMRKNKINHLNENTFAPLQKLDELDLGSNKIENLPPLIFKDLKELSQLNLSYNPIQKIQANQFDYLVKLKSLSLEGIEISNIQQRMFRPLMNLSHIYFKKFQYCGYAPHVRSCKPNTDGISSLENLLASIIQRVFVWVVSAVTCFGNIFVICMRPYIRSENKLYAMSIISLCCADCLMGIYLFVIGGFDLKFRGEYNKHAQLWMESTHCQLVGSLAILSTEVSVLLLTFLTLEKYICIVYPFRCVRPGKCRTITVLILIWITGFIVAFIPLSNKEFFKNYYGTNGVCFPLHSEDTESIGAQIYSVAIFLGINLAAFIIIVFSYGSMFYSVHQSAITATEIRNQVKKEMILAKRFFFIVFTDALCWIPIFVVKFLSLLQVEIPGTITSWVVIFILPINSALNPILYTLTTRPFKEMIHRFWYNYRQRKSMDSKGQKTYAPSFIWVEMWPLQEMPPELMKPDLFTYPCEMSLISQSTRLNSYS
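HEK293 cells stably expressing RXFP1, treated 30 min at 37C with compounds plus PDE4 inhibitor Ro 20174; cAMP measured by HTRF TR-FRET. Normalized to buffer and 29 nM porcine relaxin; EC50 by Hill fit.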
RXFP1 antagonist: qHTS Assay for Antagonists of the Relaxin Receptor RXFP1 | HEK293-RXFP1, relaxin-stimulated cAMP HTRF, 30 min; hits give low values | activity change, negative = inhibition, % at 57.5 µM | 0.59% of 350,000 active | AID 1259400, 2018;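 active means activity change of -60% or lower, but not beyond a set lower limit; inconclusive means change between -60% and -40%, or beyond the set limit; inactive means change above -40%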; further: on the % scale 0 is the no-effect control and ±100 the full control effect
gsp antagonist: qHTS for Antagonists of gsp, the Etiologic Mutation Responsible for Fibrous Dysplasia/McCune-Albright Syndrome: qHTS; gsp-mutant cells, cAMP HTRF, 30 min; Potency, µM (doses to about 76.9 µM), for inactives: at the highest dose activity change, negative = inhibition, most hits filed as inhibitors; 0.4% of 340,000 active; AID 624288, 2012; calls by dose curve; cell line not stated here;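 further: intracellular cAMP measured with PDE inhibitor Ro 20-1724 present during compound exposure; potency means the concentration at half of the fitted maximal effect; on the % scale 0 is the no-effect control and ±100 the full control effect; nearly all actives have a fitted effect of over 65% in size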
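HTRF cAMP measurement after 30 min RT detection following 30 min, 37C compound treatment alongside […] (added as 300 uM solution) in G418-selected cells seeded at 2000/well and grown 16–24 h.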
Akt phos inh: HTS Assay for Inhibitors of Akt Phophorylation: Primary Screen | Neuro2A IGF-stimulated pAkt S473 HTRF, 20 min; hits give low values | activity change, % for hits at 50 µM | 0.32% of 360,000 active | AID 651550, 2012; in the data active means activity change below about -80%; inconclusive means mostly about -51% to -80%; further: on the % scale 0 is the no-effect control and ±100 the full control effect
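Single-point screen (50 µM final compound) in Neuro2A cells stimulated 20 min with 6 nM IGF at 37 deg C. After lysis, Ser473-phosphorylated Akt read by HTRF (ex 330 nm, em 615/665 nm) as the 665/615 ratio.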
gsp ag: qHTS for Agonist of gsp, the Etiologic Mutation Responsible for Fibrous Dysplasia/McCune-Albright Syndrome: qHTS. gsp mutant cells, cAMP HTRF, 30 min. 0.13% of 340,000 active. Potency, µM (highest dose often 76.9 µM), inactives show top-dose activation (cAMP increase), hits mostly activators; active means well fitted activation curve with a large enough effect; inconclusive means small, poorly fitted or top-dose-only effect, or another doubt; inactive means no such curve, though single readings can be large or run the other way; cell line not stated here;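 further: phosphodiesterase inhibitor Ro 20-1724 added with compounds to block cAMP breakdown; potency means the concentration at half of the fitted maximal effect; nearly all actives have a fitted effect of over 60% in size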
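Cells in DMEM/10% FBS with G418 were pretreated with compounds in DMSO plus […] (300 uM stock) for 30 min at 37C. cAMP was measured by HTRF (cAMP-d2 plus anti-cAMP antibody-K) after 30 min at room temperature.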
* marks the source's active call; other numbers are inactive results; i = inactive; ? = inconclusive; . = no result shown; ! = not confirmed by another sample; [ ] = remark or other dose.

SMILES | RXFP1 ag | RXFP1 antagonist | gsp antagonist | Akt phos inh | gsp ag
CSCCC(NC(=O)c1cc(C)oc1C)C(=O)O (configuration not stated) | -2% | -3 | 4% | . | ?
CNC(=O)NC(=O)CSc1nc(-c2cccs2)c(C#N)c(=O)[nH]1 | 14µM* | 43 | 0% | i | ?
COc1cc(C2C(C(=O)c3ccc(C)o3)=C(O)C(=O)N2c2cc(C)on2)cc(Br)c1O (configuration not stated) | 3% | 1 | -6% | i | ?
O=C(CCN1C(=O)/C(=C/c2ccccc2Cl)SC1=S)NNC(=O)c1cccnc1 | 0% | -12 | -17% | i | 3%[15.4 µM]
O=C(COC(=O)c1cccnc1)Nc1ccccc1 | 0% | -8 | 5% | i | -8%
Cc1noc(NS(=O)(=O)c2ccc(NC(=O)c3nn(-c4ccccc4)ccc3=O)cc2)c1C | ? | 13 | 14% | i | 14µM*
O=C(CSc1ccc2nnc(-c3ccc(F)cc3)n2n1)N1CCOCC1 | . | . | 5% | i | 20µM*
O=C(O)Cn1c(=O)n(Cc2ccc(Br)cc2F)c(=O)c2ccc(Cl)cc21 | . | -24 | . | . | .
O=C(NC(=S)N1CCCc2ccccc21)c1ccc(Cl)cc1 | 1% | -18 | -6% | i | ?
CC(C)Cn1c(=O)c2sccc2n2c(CCCC(=O)NCCc3ccc(Cl)cc3)nnc12 | 0% | 10 | . | . | .
CC(=O)Nc1ccc(Cc2ccncc2)cc1 | -1% | 5 | 1% | -113%* | -39%
CCCS/C(N)=N/N=C/c1cc(C)ccc1O | 2% | 2 | 5% | . | 10%
O=C(Nc1ccccc1)Nc1cccc(C(F)(F)F)c1 | -1% | 1 | -7% | i | 17%[15.4 µM]
Cc1ccc(C)c(CSc2nc3c([nH]c4ccccc43)c(=O)n2C)c1 | 1% | 1 | . | . | .
COc1ccc(NC(=O)CSc2nc(O)cc(=O)n2-c2ccc(OC)cc2)cc1 | 2% | -78* | ? | i | ?
O=C(Nc1ccc2snnc2c1)Nc1cccc2ccccc12 | 0% | -4 | 50µM* | i | 14%
O=C(N/N=C/c1sc(N2CCOCC2)nc1-c1ccccc1)c1ccccc1O | 0% | ? | 40µM* | i | 9%
CCCOc1cccc(C2/C(=C(/O)c3ccc4c(c3)CC(C)O4)C(=O)C(=O)N2CCN2CCOCC2)c1 (configuration not stated) | 25µM* | 17 | -3% | i | ?
c1ccc2c(c1)[nH]c1c(N3CCC4(CC3)OCCO4)ncnc12 | 1% | -36 | 32µM* | i | -26%
CC(=O)c1c(C)[nH]c(C(=O)OCC(=O)Nc2ccc(C)cc2[N+](=O)[O-])c1C | 1% | -6 | ? | i | -18%
COc1ccc(C(C)=O)cc1CSc1nnc(Nc2ccc(C)cc2C)s1 | 2% | 5 | -29% | i | -14%[15.4 µM]
COc1cccc(C(=O)Nc2ccc3nc(SCCOc4ccccc4)sc3c2)c1 | -1% | . | . | . | .
Cc1cccc(N=C2NC(=O)/C(=C/C=C/c3ccco3)S2)c1C | 1% | -77* | -7% | i | 0%
O=P(O)(O)OC[C@@H](O)CO | . | 3 | . | . | .
Cc1cc(-c2c(C)[nH]n(-c3ccc(Cl)cc3)c2=O)n[nH]1 | 0% | 15 | 40µM* | i | -1%
SMILES | RXFP1 ag | RXFP1 antagonist | gsp antagonist | Akt phos inh | gsp ag
CCc1ccc(CCC(=O)Nc2sc(C)c(C)c2C(=O)OC)o1 | 1% | -17 | -6% | -91%* | -64%
O=C(Nc1ccc2oc(-c3ccc(F)cc3)nc2c1)c1ccccc1F | 14% | 28 | 2% | ? | ?
O=C(O)Cn1c(O)c(C=Nc2ccccc2)sc1=S | -2% | 5 | -12% | -107%*! | 5%
CC(C)C(NC(=O)OC(C)(C)C)C(=O)N1CCCC1C(=O)NC(Cc1ccccc1)C(N)=O (configuration not stated) | 0% | 5 | 5% | -112%* | 7%
Cc1nnc(NC(=O)c2nc(S(=O)(=O)Cc3ccccc3)ncc2Cl)s1 | 2% | -6 | ? | i | -8%[15.4 µM]
COc1ccc(-c2nc3sc(CCNC(=O)Cc4ccccc4)c(C)n3n2)cc1 | 0% | 2 | . | . | .
Nc1c(-c2ccc(Cl)cc2)cnn1-c1cccc(C(F)(F)F)c1 | 3% | -11 | -6% | -113%* | -48%
O=C(N/N=C/c1ccc(-c2ccccc2)o1)c1ccccc1O | 0% | -85* | -13% | i | ?
CCOc1ccccc1N1CCN(c2nc3ccccc3nc2C(C#N)C(=O)OC)CC1 (configuration not stated) | 3% | -11 | 2% | i | -55%
CCOC(=O)COc1ccc(C)cc1C(=O)c1ccn2nc(-c3ccc(Cl)cc3)cc2n1 | 4% | . | . | . | .
CCOC(=O)N1CCN(C(=O)CCCN2C(=O)CSc3nc(C)cc(C)c32)CC1 | 0% | -13 | 50µM* | i | 18%
O=C1NCCCC1C(=O)Nc1cccc(C(F)(F)F)c1 (configuration not stated) | 1% | 10 | -9%[15.4 µM] | -102%* | ?
CCN1c2ccccc2-c2nc(SCC(=O)Nc3cc(F)ccc3F)ncc2S1(=O)=O | 11% | -9 | . | . | .
Cc1ccc(S(=O)(=O)NCC2CCC(C(=O)NCc3ccc4c(c3)OCO4)CC2)cc1 (configuration not stated) | -2% | -6 | -15% | i | -8%
COc1ccc(C(C)=O)cc1Cn1cnc2c(cnn2C)c1=O | 13µM* | 39 | 13% | i | ?
CC1CCc2nc(NC(=O)CN3CCN(c4ccc(F)cc4)CC3)sc2C1 (configuration not stated) | -1% | -14 | -10% | i | -49%
CCc1ccc2oc(-c3ccc(OC)cc3)cc(=Nc3c(C)n(C)n(-c4ccccc4)c3=O)c2c1 | 2% | -23 | 28µM* | i | -1%
CC(C)OC(=O)c1cc(C(=O)OC(C)C)cc([N+](=O)[O-])c1 | . | -71* | . | . | .
O=C(CCc1nnc2ccc(N3CCC4(CC3)OCCO4)nn12)NCc1ccc(F)cc1 | 16µM* | 22 | 3% | . | ?
COc1ccc(-c2cn[nH]c2-c2ccc(OCC(=O)NN)cc2O)cc1OC | 3% | -14 | -14% | i | -2%[15.4 µM]
O=C(COc1ccccc1[N+](=O)[O-])Nc1ccc(N2CCN(C(=O)c3cccs3)CC2)cc1 | 0% | -28 | 28µM* | i | 1%[15.4 µM]
COc1ccccc1NC(=O)Cn1c(=O)c(CNc2ccccc2)cc2cc(OC)c(OC)cc21 | ? | -2 | . | . | .
Cc1ccc(C(=O)N2CCC3(CC2)Oc2ccc(F)cc2C(=O)C32CC(c3cccnc3)=NO2)s1 (configuration not stated) | -7% | . | 35µM* | i | .
